Experiment [1] has as its target T1, Serine/threonine-protein kinase TBK1 (Homo sapiens) (UniProt Q9UHD2).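 Also: values are mean inhibition of TBK1, screened as part of the GSK published kinase inhibitor set.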
T1 sequence (whole entry): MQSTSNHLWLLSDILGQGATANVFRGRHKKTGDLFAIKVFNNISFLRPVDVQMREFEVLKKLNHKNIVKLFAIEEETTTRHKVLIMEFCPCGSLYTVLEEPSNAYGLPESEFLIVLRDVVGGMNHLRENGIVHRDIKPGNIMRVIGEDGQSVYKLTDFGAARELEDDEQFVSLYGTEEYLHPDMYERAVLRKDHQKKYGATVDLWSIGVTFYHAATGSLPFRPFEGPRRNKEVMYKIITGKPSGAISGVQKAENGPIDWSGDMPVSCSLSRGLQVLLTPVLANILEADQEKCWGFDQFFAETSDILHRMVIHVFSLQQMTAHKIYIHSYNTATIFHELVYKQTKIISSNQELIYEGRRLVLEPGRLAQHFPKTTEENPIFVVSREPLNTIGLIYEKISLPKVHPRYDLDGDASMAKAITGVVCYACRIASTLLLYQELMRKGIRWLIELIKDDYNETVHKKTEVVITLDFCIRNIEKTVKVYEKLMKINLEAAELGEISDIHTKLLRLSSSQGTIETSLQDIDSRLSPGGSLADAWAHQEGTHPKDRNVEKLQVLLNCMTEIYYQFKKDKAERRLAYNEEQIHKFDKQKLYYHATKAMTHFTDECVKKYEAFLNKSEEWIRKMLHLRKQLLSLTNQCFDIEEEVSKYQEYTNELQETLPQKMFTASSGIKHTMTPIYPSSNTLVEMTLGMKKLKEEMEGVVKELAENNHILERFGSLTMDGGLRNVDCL
To be noted: at 1 µM.

Experiment [2] addresses T2, Testis-specific serine/threonine-protein kinase 1 (Homo sapiens) (UniProt Q9BXA7).
T2 sequence (whole entry): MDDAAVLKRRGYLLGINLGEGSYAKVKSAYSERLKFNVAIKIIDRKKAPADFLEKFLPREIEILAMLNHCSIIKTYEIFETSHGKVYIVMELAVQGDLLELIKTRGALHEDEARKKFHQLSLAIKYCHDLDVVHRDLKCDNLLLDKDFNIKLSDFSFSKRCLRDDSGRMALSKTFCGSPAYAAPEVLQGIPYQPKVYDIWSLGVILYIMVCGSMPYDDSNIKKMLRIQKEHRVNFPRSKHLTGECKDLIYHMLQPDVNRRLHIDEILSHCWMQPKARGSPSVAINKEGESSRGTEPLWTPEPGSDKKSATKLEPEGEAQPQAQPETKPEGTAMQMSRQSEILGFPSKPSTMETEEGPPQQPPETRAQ
Particulars: at 0.1 µM.

For experiment [3], the target named is T2, Testis-specific serine/threonine-protein kinase 1 (Homo sapiens). To be noted: at 1 µM.
Experiment [4] addresses T3, Testis-specific serine/threonine-protein kinase 2 (Homo sapiens) (UniProt Q96PF2).
T3 sequence (whole entry): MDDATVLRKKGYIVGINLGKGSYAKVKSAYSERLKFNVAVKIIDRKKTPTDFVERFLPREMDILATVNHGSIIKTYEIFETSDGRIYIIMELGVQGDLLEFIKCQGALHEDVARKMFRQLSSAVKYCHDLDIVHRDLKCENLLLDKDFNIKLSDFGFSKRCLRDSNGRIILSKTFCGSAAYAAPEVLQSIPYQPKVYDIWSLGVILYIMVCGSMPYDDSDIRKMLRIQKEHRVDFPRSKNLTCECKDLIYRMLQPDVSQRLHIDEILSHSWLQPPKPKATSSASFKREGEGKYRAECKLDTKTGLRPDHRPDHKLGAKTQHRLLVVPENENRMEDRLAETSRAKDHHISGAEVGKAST
To be noted: at 0.1 µM.

Experiment [5] has as its target T3, Testis-specific serine/threonine-protein kinase 2 (Homo sapiens). To be noted: at 1 µM.
For experiment [6], the target named is Casein kinase I isoform alpha (Homo sapiens) (UniProt P48729). To be noted: at 0.1 µM.
Casein kinase I isoform alpha (Homo sapiens), sequence (P48729 2-337 limits assumed): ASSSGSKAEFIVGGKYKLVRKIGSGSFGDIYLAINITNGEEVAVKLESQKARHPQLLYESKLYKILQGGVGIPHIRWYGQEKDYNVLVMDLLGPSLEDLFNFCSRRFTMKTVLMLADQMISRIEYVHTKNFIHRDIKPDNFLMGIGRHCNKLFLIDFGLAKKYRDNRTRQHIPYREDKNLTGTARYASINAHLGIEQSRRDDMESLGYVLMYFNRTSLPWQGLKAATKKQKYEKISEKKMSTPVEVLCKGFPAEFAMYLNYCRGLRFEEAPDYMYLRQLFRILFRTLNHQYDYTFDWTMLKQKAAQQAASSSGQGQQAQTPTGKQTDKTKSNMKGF
The target is the same in experiment [7]. To be noted: at 1 µM.
Experiment [8] deals with Casein kinase I isoform gamma-1 (Homo sapiens) (UniProt Q9HCP0). To be noted: at 0.1 µM.
Casein kinase I isoform gamma-1 (Homo sapiens), sequence (Q9HCP0 whole entry, looked up, canonical isoform): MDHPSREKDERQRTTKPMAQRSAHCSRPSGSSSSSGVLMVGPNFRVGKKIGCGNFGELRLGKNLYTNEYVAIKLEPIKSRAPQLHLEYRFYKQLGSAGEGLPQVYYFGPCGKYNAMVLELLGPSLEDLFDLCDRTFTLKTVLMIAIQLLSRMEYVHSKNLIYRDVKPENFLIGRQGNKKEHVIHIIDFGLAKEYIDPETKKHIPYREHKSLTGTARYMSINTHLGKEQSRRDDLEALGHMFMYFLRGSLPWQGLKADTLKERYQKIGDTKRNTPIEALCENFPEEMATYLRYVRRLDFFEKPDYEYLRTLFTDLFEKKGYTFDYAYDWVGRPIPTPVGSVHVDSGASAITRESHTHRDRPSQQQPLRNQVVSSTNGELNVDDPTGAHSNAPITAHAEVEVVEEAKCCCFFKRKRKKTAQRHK
For experiment [9] the target is unchanged. To be noted: at 1 µM.
Experiment [10] addresses Casein kinase I isoform gamma-2 (Homo sapiens) (UniProt P78368). Particulars: at 0.1 µM.

Casein kinase I isoform gamma-2 (Homo sapiens), sequence (P78368 whole entry, looked up, canonical isoform): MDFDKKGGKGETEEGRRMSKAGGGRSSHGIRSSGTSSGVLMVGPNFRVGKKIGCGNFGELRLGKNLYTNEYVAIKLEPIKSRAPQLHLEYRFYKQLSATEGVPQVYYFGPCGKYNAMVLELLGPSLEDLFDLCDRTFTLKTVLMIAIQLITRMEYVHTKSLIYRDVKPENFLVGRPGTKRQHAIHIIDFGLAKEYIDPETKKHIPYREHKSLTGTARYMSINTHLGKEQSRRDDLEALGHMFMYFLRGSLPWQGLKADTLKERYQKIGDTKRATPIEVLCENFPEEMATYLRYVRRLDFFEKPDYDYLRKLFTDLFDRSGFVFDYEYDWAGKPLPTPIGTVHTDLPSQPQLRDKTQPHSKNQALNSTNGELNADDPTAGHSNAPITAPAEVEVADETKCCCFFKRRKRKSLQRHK

Regarding `COc1cc(Nc2nccc(Nc3ccc4c(C)n[nH]c4c3)n2)cc(OC)c1OC`, the inhibition in experiment [1] is 26.3%; in [2], 1.79%; in experiment [3], 12.6%; in experiment [4], -0.93%; in [5], -0.95%; in [6] it was 0.44%. Moreover, the inhibition in experiment [7] was 0.47%; in experiment [8], 2.35%; in experiment [9], 1.23%; in [10], -0.28%.

Take `Clc1ccc(-c2nn3ncccc3c2-c2ccnc(Nc3ccccc3)n2)cc1`: the inhibition is 2.57% in experiment [1]; 0.84% in experiment [2]; 0.18% in [3]; 2.19% in experiment [4]; -0.46% in experiment [5]; 5.52% in [6]. In addition, the inhibition in [7] stood at 39.6%; in experiment [8], 3.83%; in [9], 1.87%; in experiment [10], 0.23%.

As to `COc1cc2c(cc1Nc1nc(Nc3ccsc3C(N)=O)c3cc[nH]c3n1)N(C(=O)CN(C)C)CCC2(C)C`, the inhibition turned out to be 50.7% in [1]; 94.6% in experiment [2]; 96.3% in [3]; 87.4% in [4]; 94.6% in experiment [5]; 4.27% in experiment [6]. The inhibition in experiment [7] was determined as 14.9%; in [8] it was 6.43%; in [9], 21.1%; in experiment [10], 3.76%.

With `FC(F)(F)c1cccc(-c2nn3ncccc3c2-c2ccnc(Nc3ccc4c(c3)OCCO4)n2)c1`, the inhibition was 2.28% in [1]; 2.75% in experiment [2]; 1.2% in [3]; -0.07% in [4]; -1.1% in [5]; 1.53% in experiment [6]. Moreover, the inhibition in experiment [7] is 4.39%; in experiment [8], 2.58%; in experiment [9], 4.21%; in experiment [10], 1.92%.

For `CC(C)COC(=O)c1ccc2c(c1)/C(=C/Nc1ccc(S(N)(=O)=O)cc1)C(=O)N2`, the inhibition in experiment [1] was 82.9%; in experiment [2], 11.4%; in experiment [3], 50.2%; in experiment [4], -0.78%; in [5] it was 0.83%; in experiment [6], -2%. Moreover, the inhibition is 1.61% in experiment [7], -1.63% in [8], 7.57% in experiment [9] and -1.09% in experiment [10].

On to `O=S(=O)(CCNCc1ccc(-c2ccc3ncnc(Nc4ccc(OCc5cccc(F)c5)c(Cl)c4)c3c2)o1)c1ccccc1`, for which the inhibition in [1] is 5.89%; in experiment [2] it was 4.61%; in experiment [3], 5.43%; in experiment [4] it was 2.59%; in [5], 3.64%; in [6], 4.43%. Also, the inhibition in experiment [7] amounted to 6.02%; in experiment [8] it was 4.93%; in experiment [9] it was 6.77%; in experiment [10] it was 4.49%.

As to `Cc1cccc2c1NC(=O)/C2=N\Nc1ccc(S(N)(=O)=O)cc1`, the inhibition in [1] is 3.42%; in [2] it was 1.83%; in [3] it was 3.05%; in experiment [4] it was 0.81%; in [5], -1.61%; in experiment [6], 1.01%. Besides, the inhibition in experiment [7] was 4.19%; in experiment [8], 2.88%; in [9] it was 3.11%; in [10], 1.59%.

As for `COc1cc(/C=N/Nc2ncnc3[nH]ncc23)ccc1O`, the inhibition in [1] stood at 21.1%; in experiment [2], 4.57%; in [3], 11.6%; in [4], 3.14%; in experiment [5], 1.44%; in [6], 3.78%. For the same compound, the inhibition in [7] is 13.7%; in experiment [8], 3.68%; in [9], 19%; in [10], 4.88%.

Take `CCCN(CCS(C)(=O)=O)Cc1ccc(-c2ccc3ncnc(Nc4ccc(OCc5cccc(F)c5)c(Cl)c4)c3c2)o1`: the inhibition was found to be 5.16% in experiment [1]; 2.58% in experiment [2]; 1.44% in [3]; 0.97% in [4]; 0.36% in [5]; 1.49% in experiment [6]. Further, the inhibition in experiment [7] is 3.77%; in [8] it was 1.24%; in [9], 1.53%; in experiment [10], 0.76%.

With `CCc1nn2ncccc2c1-c1ccnc(NC2CC2)n1`, the inhibition in experiment [1] is 3.02%; in experiment [2], 1.98%; in experiment [3] it was 3.93%; in experiment [4], 1.82%; in [5], 2.06%; in [6], 4.3%. Moreover, the inhibition in experiment [7] was determined as 15.9%; in experiment [8] it was 1.08%; in experiment [9], 2.03%; in experiment [10] it was 1.32%.

`CC(=O)Nc1cccc(C#Cc2cncnc2Nc2ccc(OCc3cccc(F)c3)c(Cl)c2)c1`: the inhibition in experiment [1] was 3.45%; in experiment [2] it was 1.34%; in experiment [3] it was 0.24%; in [4], 0.06%; in [5] it was -1.88%; in experiment [6], -1.79%. Besides, the inhibition is 3.28% in experiment [7], 2.22% in [8], 2% in experiment [9] and 0.52% in [10].

For the compound `CCN1CCC(CC(=O)Nc2n[nH]c3nnc(-c4cccc(F)c4F)cc23)CC1`, the inhibition in [1] is 4.19%; in experiment [2], 2.14%; in experiment [3] it was 1.72%; in experiment [4], 3.15%; in experiment [5], 1.74%; in experiment [6], 0.5%. Further, the inhibition is -1.29% in [7], 0.85% in [8], 2.08% in experiment [9] and -0.21% in [10].

With `Cc1cccc(Nc2ncc(-c3ccccc3)o2)c1`, the inhibition in experiment [1] was 7.09%; in experiment [2], 2.67%; in [3] it was 4.49%; in [4] it was 0.72%; in experiment [5], 1.53%; in experiment [6], 3.35%. The inhibition in [7] came out at 9.63%; in [8], 2.09%; in experiment [9], 4.93%; in experiment [10], 1.92%.

Regarding `COc1ccc(-c2nn3ncccc3c2-c2ccnc(Nc3ccc4c(c3)OCCO4)n2)cc1`, the inhibition in experiment [1] was 1.43%; in experiment [2], -0.54%; in experiment [3], -0.16%; in [4], 1.42%; in experiment [5] it was -0.78%; in [6], 0%. For the same compound, the inhibition in experiment [7] amounted to 3.14%; in [8], 1.16%; in experiment [9], 3.57%; in [10], 1.93%.

As to `CC(=O)NCc1cccc(C#Cc2cncnc2Nc2ccc(OCc3cccc(F)c3)c(Cl)c2)c1`, the inhibition in [1] is 4.8%; in [2], 1.79%; in [3] it was 2.15%; in experiment [4], 0.5%; in experiment [5] it was 1.59%; in experiment [6] it was -1.4%. In addition, the inhibition in experiment [7] was -0.4%; in experiment [8], 0.6%; in experiment [9] it was 0.01%; in experiment [10], -0.69%.

In the case of `CCN(CC)S(=O)(=O)c1ccc(OC)c(Nc2ncc(-c3ccccc3)o2)c1`, the inhibition is 4.22% in [1]; 0.3% in experiment [2]; -0.98% in experiment [3]; -0.73% in experiment [4]; -0.01% in [5]; 1.13% in experiment [6]. Moreover, the inhibition in experiment [7] was determined as 1.02%; in experiment [8], 0.91%; in [9], 0.27%; in experiment [10], 0.3%.

`Cc1ccc2c(-c3ccnc(Nc4ccccc4)n3)c(-c3ccc(F)cc3)nn2n1`: the inhibition in [1] is 2.79%; in experiment [2] it was 2.68%; in experiment [3] it was 0.03%; in [4], 2.66%; in experiment [5], -2.67%; in experiment [6] it was 33.6%. Moreover, the inhibition stood at 70.7% in experiment [7], 5.48% in experiment [8], 32% in [9] and 5.54% in [10].

As usually defined, the inhibition is the relative decrease from the control value, in per cent.

The values above are taken from ChEMBL document CHEMBL1961873, “Compounds: GSK PKIS; Assays: Nanosyn kinase panel” (2012).
